C diff HTS – C. difficile growth inhibitors, primary screen, HTS; Clostridium difficile clinical isolate growth, OD600, 24 h; hits give low values; growth activity, negative = inhibition, % at 16 µg/mL (by protocol); actives 0.25% (n = 86,000);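 active = mean growth activity at or below -80% and every replicate also at or below -80%; inconclusive = mean at or below -80% but some replicate above -80%; inactive = mean growth activity above -80%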
T cruzi growth-1 – T. cruzi intracellular proliferation inhibitors, primary screen, cell-based, beta-gal Tulahuen parasites, NIH3T3 host, luminescence. actives 5.9% (n = 77,000). inhibition, % at 8.34 µM. T. cruzi beta-gal in NIH3T3, GalScreen luminescence, 90 h. AID 624255, 2012;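 active = mean inhibition above about 93%, with at least 55% of replicates each passing it, limit read from the data, passing the limit was not always enough; inconclusive = only one of those two conditions holds; inactive = neither condition holds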
Pf Dd2 inh – P. falciparum Dd2 growth inhibitors, primary screen, SYBR Green fluorescence, single dose replicates; 72 h; hits give low values; activity change, % at 10 µM; actives 2.3% (n = 94,000); in the data active = activity change below about -80%; inconclusive = no clear call, values can overlap the other calls
T cruzi growth-2 – T. cruzi intracellular proliferation inhibitors, confirmation, cell-based, NIH3T3 host, beta-gal parasite, luminescence, cherry-pick | T. cruzi beta-gal in NIH3T3, GalScreen luminescence, 90 h | shares compounds with T cruzi growth-1 | actives 72% (n = 5,600) | inhibition, % at 8.35 µM;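 active = mean replicate inhibition above about 95% and at least 55% of replicates individually reaching it, limit read from the data; inconclusive = only one of the two criteria is met; inactive = neither criterion is met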
T cruzi growth-3 – inhibitors of intracellular T. cruzi replication, confirmation, NIH3T3 host cells, beta-gal parasites, cherry-pick, set 2 | shares compounds with T cruzi growth-1 | T. cruzi beta-gal in NIH3T3, GalScreen luminescence, 90 h | inhibition, % at 2.09 µM | actives 21% (n = 5,600) | AID 651740, 2012;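 active = mean inhibition above about 95%, with at least 55% of replicates also reaching it, limit read from the data; inconclusive = meets just one of the two conditions; inactive = meets neither condition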
3T3 cytotox – cytotoxicity in mouse NIH/3T3 fibroblasts, confirmation, cytotoxicity control for T. cruzi proliferation inhibitor project, cell-based, cherry-pick, single point; shares compounds with T cruzi growth-1; NIH/3T3 viability, CellTiter-Glo ATP luminescence, 90 h; cytotoxicity (signal decrease), % at 8.35 µM; actives 14% (n = 5,600);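 active = mean signal decrease across replicates above about 35% based on untreated-well scatter, with enough replicates individually passing, limit read from the data; inconclusive = no rule stated though some were filed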
3T3 cytotox 2 – NIH/3T3 fibroblast cytotoxicity, confirmation, cytotoxicity control, cell-based, cherry-pick, single point, set 2; shares compounds with T cruzi growth-1; NIH/3T3 viability, CellTiter-Glo ATP luminescence, 90 h; actives 56% (n = 5,600); AID 651744, 2012; inhibition, % at 24.9 µM;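 active = mean loss of cell viability signal at or above a set limit, and enough replicates individually reaching it; inconclusive = meets only the mean limit or only the replicate share; inactive = meets neither condition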
Large screens that a line does not name were inactive (follow-up assays come after a bar, where shown). Hits are enriched below; roughly 6.7% of the tested compounds scored in any of these assays.

C[C@H](CO)N1C[C@H](C)[C@H](CN(C)Cc2ccc(C(F)(F)F)cc2)Oc2ccc(NC(=O)c3ccncc3)cc2CC1=O	none
C[C@@H]1CN([C@@H](C)CO)S(=O)(=O)c2ccc(C3=CCCC3)cc2O[C@H]1CN(C)C(=O)Nc1ccc2c(c1)OCO2	T cruzi growth-1 112 | T cruzi growth-2 106 | T cruzi growth-3 inactive | 3T3 cytotox inactive | 3T3 cytotox 2 61
CC(C)NC(=O)Nc1ccc2c(c1)C(=O)N([C@@H](C)CO)C[C@@H](C)[C@@H](CN(C)S(=O)(=O)c1ccc(Cl)cc1)OCCCC[C@@H](C)O2	T cruzi growth-1 108 | T cruzi growth-2 101 | T cruzi growth-3 inactive | 3T3 cytotox inactive | 3T3 cytotox 2 inactive
CC(C)CC#Cc1ccc2c(c1)O[C@@H](CN(C)C(=O)c1cccc(F)c1)[C@H](C)CN([C@@H](C)CO)S2(=O)=O	T cruzi growth-1 124 | T cruzi growth-2 103 | T cruzi growth-3 110 | 3T3 cytotox 62 | 3T3 cytotox 2 105
CCCNC(=O)Nc1ccc2c(c1)C(=O)N(C)C[C@H](OC)[C@@H](C)CN(C(=O)C1CCOCC1)[C@H](C)CO2	none (no result: C diff HTS)
C[C@H]1CN([C@@H](C)CO)S(=O)(=O)c2ccc(C#Cc3cccnc3)cc2O[C@H]1CN(C)CC1CC1	none (no result: C diff HTS)
C[C@@H]1CN([C@H](C)CO)C(=O)CCCn2cc(nn2)CO[C@@H]1CN(C)S(=O)(=O)c1ccc2ccccc2c1	none (no result: C diff HTS)
C[C@H]1CCCCO[C@H](CN(C)C(=O)Nc2ccc(C(F)(F)F)cc2)[C@@H](C)CN([C@@H](C)CO)C(=O)c2cc(NC(=O)NC3CCCCC3)ccc2O1	T cruzi growth-1 109, Pf Dd2 inh -87 | T cruzi growth-2 97 | T cruzi growth-3 107 | 3T3 cytotox inactive | 3T3 cytotox 2 inactive
COc1ccc(S(=O)(=O)N(C)C[C@@H]2Oc3ccc(NS(=O)(=O)c4cn(C)cn4)cc3C(=O)N([C@H](C)CO)C[C@H]2C)cc1	none
Cc1cccc(S(=O)(=O)N2CC[C@@H]3[C@H]2c2cc(Br)ccc2N(C)[C@H]3CO)c1	none
Cc1ccc(-c2ccc([C@H]3[C@@H](CO)N4CCCCN(C(=O)Nc5ccccc5)C[C@H]34)cc2)cc1	none
C[C@H](CO)N1C[C@H](C)[C@H](CN(C)C)Oc2ccc(NC(=O)C3CC3)cc2C1=O	none
COc1cccc(C(=O)Nc2ccc3c(c2)C(=O)N(C)[C@@H]2CC[C@@H](CC(=O)NCc4ccccc4F)O[C@H]2CO3)c1	none
CCC(=O)NC[C@H]1[C@H](c2ccc(-c3ccccc3)cc2)[C@H](CO)N1C(=O)C1CC1	none
CCCN(C)C[C@H]1OCCCC[C@@H](C)Oc2ccc(N(C)C)cc2C(=O)N([C@H](C)CO)C[C@H]1C	none (no result: Pf Dd2 inh)
Cc1ccc(-c2ccc3c(c2)O[C@@H](CN(C)Cc2ccccn2)[C@H](C)CN([C@@H](C)CO)S3(=O)=O)cc1	T cruzi growth-1 119.0 | T cruzi growth-2 98.2 | T cruzi growth-3 inactive | 3T3 cytotox 64.1 | 3T3 cytotox 2 103.3
Cc1ccc(S(=O)(=O)Nc2ccc3c(c2)C(=O)N([C@H](C)CO)C[C@@H](C)[C@H](CN(C)C)OCCCC[C@H](C)O3)cc1	none
CC(C)NC(=O)Nc1ccc2c(c1)C(=O)N([C@@H](C)CO)C[C@H](C)[C@@H](CN(C)Cc1ccc3c(c1)OCO3)OCCCC[C@@H](C)O2	none
Cc1ccc(S(=O)(=O)Nc2ccc3c(c2)C(=O)N([C@@H](C)CO)C[C@H](C)[C@H](CN(C)S(=O)(=O)c2ccc(C)cc2)OCCCC[C@@H](C)O3)cc1	none (no result: C diff HTS)
C[C@@H]1CN([C@H](C)CO)S(=O)(=O)c2ccc(C3=CCCCC3)cc2O[C@@H]1CN(C)CC1CC1	none (no result: C diff HTS)
COc1cccc(S(=O)(=O)N(C)C[C@H]2OCc3cn(nn3)CCCC(=O)N([C@@H](C)CO)C[C@H]2C)c1	none
C[C@@H]1CN([C@@H](C)CO)C(=O)Cc2cc(NC(=O)Cn3cnnn3)ccc2O[C@H]1CN(C)CC1CC1	none
Cc1cccc(-c2ccc([C@H]3[C@H](CO)N4CCCCN(S(=O)(=O)c5cccs5)C[C@@H]34)cc2)c1	T cruzi growth-1 115 | T cruzi growth-2 108 | T cruzi growth-3 inactive | 3T3 cytotox inactive | 3T3 cytotox 2 105
O=C(C[C@@H]1CC[C@@H]2[C@H](COC[C@H](O)CN2S(=O)(=O)c2ccc(F)cc2)O1)N[C@H]1CCN(Cc2ccccc2)C1	none
O=C(Cc1ccccn1)NCC[C@H]1CC[C@@H](NC(=O)Nc2ccccc2)[C@H](CO)O1	none
N#C[C@@H]1[C@H](c2ccc(-c3cccc(F)c3)cc2)[C@H](CO)N1S(=O)(=O)c1cccc(F)c1	T cruzi growth-1 102 | T cruzi growth-2 107 | T cruzi growth-3 inactive | 3T3 cytotox inactive | 3T3 cytotox 2 54
OC[C@H]1[C@H](c2ccc(C#CC3CC3)cc2)[C@@H]2CN(CCC(F)(F)F)CCCCN12	none
C[C@@H]1CCCCO[C@@H](CN(C)Cc2ccccc2)[C@H](C)CN([C@@H](C)CO)C(=O)c2cc(NC(=O)Nc3cccc4ccccc34)ccc2O1	T cruzi growth-1 107 | T cruzi growth-2 103 | T cruzi growth-3 104 | 3T3 cytotox inactive | 3T3 cytotox 2 106
CS(=O)(=O)N1CCCCN2[C@H](CO)[C@H](c3ccc(C4=CCCC4)cc3)[C@@H]2C1	none
C[C@@H]1CCCCO[C@@H](CN(C)S(=O)(=O)c2cccs2)[C@@H](C)CN([C@H](C)CO)C(=O)c2cc(NC(=O)NC3CCCCC3)ccc2O1	T cruzi growth-1 103.1 | T cruzi growth-2 inactive | T cruzi growth-3 inactive | 3T3 cytotox inactive | 3T3 cytotox 2 38.6
OC[C@@H]1[C@H](c2ccc(/C=C/c3ccccc3)cc2)[C@@H]2CN(Cc3cccnc3)CCCCN12	T cruzi growth-1 105.4 | T cruzi growth-2 110.7 | T cruzi growth-3 inactive | 3T3 cytotox 41.1 | 3T3 cytotox 2 103.3
COc1ccc(-c2cnc3c(c2)C(=O)N([C@H](C)CO)C[C@@H](C)[C@@H](CN(C)Cc2ccccc2)O3)cc1	none

Compound activity: PubChem BioAssay, Broad Institute
